Reference: ChEMBL document CHEMBL1961873, “Compounds: GSK PKIS; Assays: Nanosyn kinase panel” (2012)

Key:
[1] = target: T1, Serine/threonine-protein kinase D2 (Homo sapiens) (UniProt Q9BZL6); conditions: at 1 µM;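 also: mean value of PRKD2 inhibition, from the GSK PKIS screening panel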
T1 sequence (whole entry): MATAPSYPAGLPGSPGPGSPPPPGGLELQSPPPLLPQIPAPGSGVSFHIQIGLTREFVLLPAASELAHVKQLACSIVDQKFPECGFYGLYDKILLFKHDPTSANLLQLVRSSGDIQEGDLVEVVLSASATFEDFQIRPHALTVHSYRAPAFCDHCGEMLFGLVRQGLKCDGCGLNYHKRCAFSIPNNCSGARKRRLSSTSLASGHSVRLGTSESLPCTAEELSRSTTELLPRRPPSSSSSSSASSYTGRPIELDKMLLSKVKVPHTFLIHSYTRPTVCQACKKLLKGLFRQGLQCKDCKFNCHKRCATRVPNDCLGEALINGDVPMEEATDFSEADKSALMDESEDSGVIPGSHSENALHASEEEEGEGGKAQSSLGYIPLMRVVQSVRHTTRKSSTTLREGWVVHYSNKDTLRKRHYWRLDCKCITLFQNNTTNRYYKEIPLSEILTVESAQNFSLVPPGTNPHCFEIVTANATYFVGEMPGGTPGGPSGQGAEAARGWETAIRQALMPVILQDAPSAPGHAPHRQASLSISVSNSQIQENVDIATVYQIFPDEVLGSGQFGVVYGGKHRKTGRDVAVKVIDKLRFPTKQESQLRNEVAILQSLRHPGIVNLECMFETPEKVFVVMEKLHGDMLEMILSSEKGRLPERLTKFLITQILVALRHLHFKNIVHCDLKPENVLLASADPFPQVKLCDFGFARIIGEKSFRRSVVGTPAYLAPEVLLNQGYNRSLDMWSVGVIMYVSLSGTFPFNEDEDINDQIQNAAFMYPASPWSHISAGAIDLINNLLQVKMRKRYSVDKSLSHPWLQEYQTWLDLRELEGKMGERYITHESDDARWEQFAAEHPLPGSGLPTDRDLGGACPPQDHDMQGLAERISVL

[2] = target: T2, Serine/threonine-protein kinase D3 (Homo sapiens) (UniProt O94806); conditions: at 0.1 µM
T2 sequence (whole entry): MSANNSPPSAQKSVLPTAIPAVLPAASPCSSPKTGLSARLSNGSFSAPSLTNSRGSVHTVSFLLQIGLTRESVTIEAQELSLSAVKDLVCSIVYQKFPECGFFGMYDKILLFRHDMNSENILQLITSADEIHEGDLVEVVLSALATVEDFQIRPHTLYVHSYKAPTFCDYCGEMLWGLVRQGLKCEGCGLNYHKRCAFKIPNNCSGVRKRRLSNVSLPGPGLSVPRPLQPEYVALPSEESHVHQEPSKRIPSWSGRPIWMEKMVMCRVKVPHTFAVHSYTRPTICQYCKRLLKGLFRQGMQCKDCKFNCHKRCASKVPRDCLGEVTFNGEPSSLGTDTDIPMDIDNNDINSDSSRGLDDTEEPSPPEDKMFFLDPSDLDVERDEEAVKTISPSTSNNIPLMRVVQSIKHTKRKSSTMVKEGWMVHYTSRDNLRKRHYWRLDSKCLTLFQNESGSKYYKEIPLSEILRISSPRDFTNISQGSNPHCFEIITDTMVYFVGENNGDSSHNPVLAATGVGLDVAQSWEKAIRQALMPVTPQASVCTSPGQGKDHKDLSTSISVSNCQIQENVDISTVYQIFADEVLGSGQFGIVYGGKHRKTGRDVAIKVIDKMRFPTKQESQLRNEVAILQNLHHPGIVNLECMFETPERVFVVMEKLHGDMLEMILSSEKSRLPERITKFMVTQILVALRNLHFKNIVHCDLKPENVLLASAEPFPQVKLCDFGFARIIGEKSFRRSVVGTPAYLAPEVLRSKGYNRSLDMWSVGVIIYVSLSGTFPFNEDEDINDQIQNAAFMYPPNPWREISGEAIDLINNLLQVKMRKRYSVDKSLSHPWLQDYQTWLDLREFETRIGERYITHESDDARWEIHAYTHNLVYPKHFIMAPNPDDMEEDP

[3] = target: T2, Serine/threonine-protein kinase D3 (Homo sapiens); conditions: at 1 µM
[4] = target: T3, cGMP-dependent protein kinase 1 (Homo sapiens) (UniProt Q13976); conditions: at 0.1 µM
T3 sequence (whole entry): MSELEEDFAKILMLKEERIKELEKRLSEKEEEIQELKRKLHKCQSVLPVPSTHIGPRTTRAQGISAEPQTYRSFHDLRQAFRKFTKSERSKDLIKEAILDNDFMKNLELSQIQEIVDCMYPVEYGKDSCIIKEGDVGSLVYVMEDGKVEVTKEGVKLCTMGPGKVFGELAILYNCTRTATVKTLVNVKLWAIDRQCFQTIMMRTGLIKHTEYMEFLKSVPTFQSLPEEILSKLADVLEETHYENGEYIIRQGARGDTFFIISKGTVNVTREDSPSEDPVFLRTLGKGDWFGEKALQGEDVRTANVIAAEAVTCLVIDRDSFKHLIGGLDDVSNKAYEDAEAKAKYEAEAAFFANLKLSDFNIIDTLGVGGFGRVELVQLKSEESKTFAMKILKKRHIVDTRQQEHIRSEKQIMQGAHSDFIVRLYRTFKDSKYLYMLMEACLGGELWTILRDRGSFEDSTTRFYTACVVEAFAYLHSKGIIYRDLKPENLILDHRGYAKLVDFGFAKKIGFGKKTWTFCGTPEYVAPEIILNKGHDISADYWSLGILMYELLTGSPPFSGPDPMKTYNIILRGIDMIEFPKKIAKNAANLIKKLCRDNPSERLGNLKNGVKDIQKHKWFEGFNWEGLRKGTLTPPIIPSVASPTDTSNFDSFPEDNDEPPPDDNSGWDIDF

[5] = target: T3, cGMP-dependent protein kinase 1 (Homo sapiens); conditions: at 1 µM
[6] = target: T4, cGMP-dependent protein kinase 2 (Homo sapiens) (UniProt Q13237); conditions: at 0.1 µM
T4 sequence (whole entry): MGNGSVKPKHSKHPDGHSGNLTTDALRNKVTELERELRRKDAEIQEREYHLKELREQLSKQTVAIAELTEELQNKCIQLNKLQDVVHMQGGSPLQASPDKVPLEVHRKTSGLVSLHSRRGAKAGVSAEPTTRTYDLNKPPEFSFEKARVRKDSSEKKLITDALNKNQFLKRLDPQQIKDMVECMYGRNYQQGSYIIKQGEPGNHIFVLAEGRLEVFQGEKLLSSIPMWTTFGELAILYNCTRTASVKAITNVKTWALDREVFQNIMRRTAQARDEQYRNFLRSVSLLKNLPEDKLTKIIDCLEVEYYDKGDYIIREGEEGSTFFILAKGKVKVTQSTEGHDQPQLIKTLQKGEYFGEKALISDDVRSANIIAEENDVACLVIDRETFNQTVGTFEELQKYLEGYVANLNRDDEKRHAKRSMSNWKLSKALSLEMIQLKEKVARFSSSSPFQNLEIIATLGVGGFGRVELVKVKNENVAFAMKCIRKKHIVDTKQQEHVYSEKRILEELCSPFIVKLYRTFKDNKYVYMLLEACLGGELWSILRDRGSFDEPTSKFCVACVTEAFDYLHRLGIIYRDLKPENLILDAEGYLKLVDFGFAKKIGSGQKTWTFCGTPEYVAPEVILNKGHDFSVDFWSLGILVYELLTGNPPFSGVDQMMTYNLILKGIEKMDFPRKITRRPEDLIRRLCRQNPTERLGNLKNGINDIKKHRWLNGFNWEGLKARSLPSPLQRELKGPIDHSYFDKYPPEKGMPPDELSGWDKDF

[7] = target: T4, cGMP-dependent protein kinase 2 (Homo sapiens); conditions: at 1 µM
[8] = target: T5, cAMP-dependent protein kinase catalytic subunit PRKX (Homo sapiens) (UniProt P51817); conditions: at 0.1 µM
T5 sequence (whole entry): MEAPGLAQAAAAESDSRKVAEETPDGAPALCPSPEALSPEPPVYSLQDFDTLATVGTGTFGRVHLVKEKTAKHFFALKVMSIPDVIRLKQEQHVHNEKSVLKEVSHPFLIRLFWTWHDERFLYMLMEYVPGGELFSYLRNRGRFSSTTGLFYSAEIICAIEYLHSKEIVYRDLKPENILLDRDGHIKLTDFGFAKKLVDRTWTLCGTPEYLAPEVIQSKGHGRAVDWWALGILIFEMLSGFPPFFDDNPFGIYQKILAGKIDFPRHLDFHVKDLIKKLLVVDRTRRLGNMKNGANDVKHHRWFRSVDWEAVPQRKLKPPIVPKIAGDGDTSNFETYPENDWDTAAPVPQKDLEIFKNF

[9] = target: T5, cAMP-dependent protein kinase catalytic subunit PRKX (Homo sapiens); conditions: at 1 µM
[10] = target: Rho-associated protein kinase 1 (Homo sapiens) (UniProt Q13464); conditions: at 0.1 µM
[11] = target: Rho-associated protein kinase 1 (Homo sapiens) (UniProt Q13464); conditions: at 1 µM
[12] = target: Rho-associated protein kinase 2 (Homo sapiens) (UniProt O75116); conditions: at 0.1 µM
[13] = target: Rho-associated protein kinase 2 (Homo sapiens) (UniProt O75116); conditions: at 1 µM
[14] = target: Ribosomal protein S6 kinase alpha-1 (Homo sapiens) (UniProt Q15418); conditions: at 0.1 µM
[15] = target: Ribosomal protein S6 kinase alpha-1 (Homo sapiens) (UniProt Q15418); conditions: at 1 µM
[16] = target: Ribosomal protein S6 kinase alpha-3 (Homo sapiens) (UniProt P51812); conditions: at 0.1 µM
[17] = target: Ribosomal protein S6 kinase alpha-3 (Homo sapiens) (UniProt P51812); conditions: at 1 µM
[18] = target: Ribosomal protein S6 kinase alpha-2 (Homo sapiens) (UniProt Q15349); conditions: at 0.1 µM
[19] = target: Ribosomal protein S6 kinase alpha-2 (Homo sapiens) (UniProt Q15349); conditions: at 1 µM
[20] = target: Ribosomal protein S6 kinase alpha-6 (Homo sapiens) (UniProt Q9UK32); conditions: at 0.1 µM;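 also: reported value is the mean inhibition of RSK4, from the GSK PKIS kinase inhibitor screen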
Ribosomal protein S6 kinase alpha-6 (Homo sapiens), sequence (Q9UK32 whole entry): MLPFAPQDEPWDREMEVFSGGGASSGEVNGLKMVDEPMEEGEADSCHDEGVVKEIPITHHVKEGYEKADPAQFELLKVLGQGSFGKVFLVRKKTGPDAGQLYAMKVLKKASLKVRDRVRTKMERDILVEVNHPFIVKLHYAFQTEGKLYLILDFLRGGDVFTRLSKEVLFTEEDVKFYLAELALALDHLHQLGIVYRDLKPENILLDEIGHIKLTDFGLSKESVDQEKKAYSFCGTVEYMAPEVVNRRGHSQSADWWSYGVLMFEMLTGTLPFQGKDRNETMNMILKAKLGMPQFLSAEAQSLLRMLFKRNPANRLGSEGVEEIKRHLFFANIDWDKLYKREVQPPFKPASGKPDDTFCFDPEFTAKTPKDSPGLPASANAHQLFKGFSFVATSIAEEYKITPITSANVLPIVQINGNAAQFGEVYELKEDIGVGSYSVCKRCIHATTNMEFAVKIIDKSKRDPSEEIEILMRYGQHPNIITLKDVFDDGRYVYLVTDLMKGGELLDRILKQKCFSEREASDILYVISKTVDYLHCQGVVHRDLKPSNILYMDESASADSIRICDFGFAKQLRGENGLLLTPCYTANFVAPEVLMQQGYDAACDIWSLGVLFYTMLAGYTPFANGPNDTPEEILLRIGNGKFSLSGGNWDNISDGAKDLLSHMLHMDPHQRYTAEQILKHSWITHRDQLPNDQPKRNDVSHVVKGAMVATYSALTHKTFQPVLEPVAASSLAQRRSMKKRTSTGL

Ribosomal protein S6 kinase alpha-3 (Homo sapiens), sequence (P51812 whole entry): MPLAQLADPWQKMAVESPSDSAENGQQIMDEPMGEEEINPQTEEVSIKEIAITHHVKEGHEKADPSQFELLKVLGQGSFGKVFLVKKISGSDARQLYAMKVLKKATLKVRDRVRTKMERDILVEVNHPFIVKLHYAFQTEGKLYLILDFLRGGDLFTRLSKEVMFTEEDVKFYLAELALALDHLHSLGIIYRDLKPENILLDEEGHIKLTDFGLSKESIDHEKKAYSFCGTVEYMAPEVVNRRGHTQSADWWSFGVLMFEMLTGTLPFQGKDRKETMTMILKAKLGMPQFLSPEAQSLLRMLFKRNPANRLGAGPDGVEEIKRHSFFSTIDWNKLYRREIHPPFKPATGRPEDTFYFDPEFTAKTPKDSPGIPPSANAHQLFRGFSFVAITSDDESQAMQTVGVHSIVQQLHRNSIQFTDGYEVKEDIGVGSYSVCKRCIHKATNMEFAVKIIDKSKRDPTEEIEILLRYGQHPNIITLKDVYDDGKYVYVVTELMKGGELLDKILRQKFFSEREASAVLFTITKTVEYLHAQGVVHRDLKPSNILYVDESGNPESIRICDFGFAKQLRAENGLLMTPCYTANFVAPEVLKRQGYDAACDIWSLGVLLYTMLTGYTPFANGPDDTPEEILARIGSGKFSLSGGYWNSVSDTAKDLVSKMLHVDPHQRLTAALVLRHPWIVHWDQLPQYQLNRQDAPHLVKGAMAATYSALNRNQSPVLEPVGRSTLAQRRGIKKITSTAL
Rho-associated protein kinase 2 (Homo sapiens), sequence (O75116 whole entry, looked up): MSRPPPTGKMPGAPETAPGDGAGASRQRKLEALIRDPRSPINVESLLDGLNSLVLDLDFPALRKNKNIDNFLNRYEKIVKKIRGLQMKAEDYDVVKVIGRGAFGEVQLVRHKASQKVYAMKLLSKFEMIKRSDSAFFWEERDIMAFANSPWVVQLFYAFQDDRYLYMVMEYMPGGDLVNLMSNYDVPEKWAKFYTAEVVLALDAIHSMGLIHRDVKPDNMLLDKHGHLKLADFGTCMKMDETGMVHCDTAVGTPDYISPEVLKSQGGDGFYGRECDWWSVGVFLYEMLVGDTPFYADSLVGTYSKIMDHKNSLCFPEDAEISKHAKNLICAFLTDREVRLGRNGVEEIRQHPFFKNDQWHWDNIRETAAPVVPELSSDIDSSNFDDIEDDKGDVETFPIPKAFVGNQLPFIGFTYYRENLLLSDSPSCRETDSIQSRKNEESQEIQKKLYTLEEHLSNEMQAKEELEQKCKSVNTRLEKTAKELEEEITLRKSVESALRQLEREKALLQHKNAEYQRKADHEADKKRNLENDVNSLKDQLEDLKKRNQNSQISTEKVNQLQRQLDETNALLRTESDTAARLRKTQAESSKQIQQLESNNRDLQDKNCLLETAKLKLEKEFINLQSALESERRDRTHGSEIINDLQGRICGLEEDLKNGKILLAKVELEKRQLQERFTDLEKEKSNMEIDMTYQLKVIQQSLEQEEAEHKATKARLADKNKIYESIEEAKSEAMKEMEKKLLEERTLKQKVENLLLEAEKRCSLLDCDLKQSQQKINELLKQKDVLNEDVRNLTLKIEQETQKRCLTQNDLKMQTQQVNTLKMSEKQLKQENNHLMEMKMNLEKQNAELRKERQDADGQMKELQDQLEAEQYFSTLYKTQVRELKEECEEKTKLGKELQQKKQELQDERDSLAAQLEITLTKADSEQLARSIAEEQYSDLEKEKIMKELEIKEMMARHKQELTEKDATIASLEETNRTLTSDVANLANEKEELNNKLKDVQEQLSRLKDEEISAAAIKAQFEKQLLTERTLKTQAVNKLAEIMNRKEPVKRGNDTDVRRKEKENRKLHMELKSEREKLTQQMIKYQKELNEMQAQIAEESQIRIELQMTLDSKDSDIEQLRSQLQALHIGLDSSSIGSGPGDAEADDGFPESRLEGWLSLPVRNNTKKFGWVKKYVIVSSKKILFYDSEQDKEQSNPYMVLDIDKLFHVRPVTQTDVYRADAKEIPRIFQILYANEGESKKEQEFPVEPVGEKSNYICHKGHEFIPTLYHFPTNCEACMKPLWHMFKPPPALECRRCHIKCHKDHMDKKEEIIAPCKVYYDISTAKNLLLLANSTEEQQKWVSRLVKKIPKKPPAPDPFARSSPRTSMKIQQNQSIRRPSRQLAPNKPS
Ribosomal protein S6 kinase alpha-1 (Homo sapiens), sequence (Q15418 whole entry): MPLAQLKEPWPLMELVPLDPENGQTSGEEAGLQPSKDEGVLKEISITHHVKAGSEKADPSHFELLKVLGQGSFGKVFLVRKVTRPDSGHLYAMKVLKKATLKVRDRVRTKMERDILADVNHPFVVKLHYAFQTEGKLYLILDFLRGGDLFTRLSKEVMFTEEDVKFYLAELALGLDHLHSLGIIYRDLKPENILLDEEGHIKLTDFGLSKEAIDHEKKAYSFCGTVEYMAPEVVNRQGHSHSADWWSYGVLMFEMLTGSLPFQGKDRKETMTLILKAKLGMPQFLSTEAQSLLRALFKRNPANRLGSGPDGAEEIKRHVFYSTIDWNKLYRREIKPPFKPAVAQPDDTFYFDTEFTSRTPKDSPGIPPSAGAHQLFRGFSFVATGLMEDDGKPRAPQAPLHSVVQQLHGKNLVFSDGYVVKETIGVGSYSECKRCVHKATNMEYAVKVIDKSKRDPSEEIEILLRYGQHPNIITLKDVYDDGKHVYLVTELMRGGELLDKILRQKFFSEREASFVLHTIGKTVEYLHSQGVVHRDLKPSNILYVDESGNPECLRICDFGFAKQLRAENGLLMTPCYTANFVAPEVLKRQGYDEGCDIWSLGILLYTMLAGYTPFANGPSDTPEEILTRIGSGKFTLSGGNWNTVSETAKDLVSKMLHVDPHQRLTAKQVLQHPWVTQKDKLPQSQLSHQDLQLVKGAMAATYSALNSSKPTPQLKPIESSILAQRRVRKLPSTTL
Ribosomal protein S6 kinase alpha-2 (Homo sapiens), sequence (Q15349 whole entry): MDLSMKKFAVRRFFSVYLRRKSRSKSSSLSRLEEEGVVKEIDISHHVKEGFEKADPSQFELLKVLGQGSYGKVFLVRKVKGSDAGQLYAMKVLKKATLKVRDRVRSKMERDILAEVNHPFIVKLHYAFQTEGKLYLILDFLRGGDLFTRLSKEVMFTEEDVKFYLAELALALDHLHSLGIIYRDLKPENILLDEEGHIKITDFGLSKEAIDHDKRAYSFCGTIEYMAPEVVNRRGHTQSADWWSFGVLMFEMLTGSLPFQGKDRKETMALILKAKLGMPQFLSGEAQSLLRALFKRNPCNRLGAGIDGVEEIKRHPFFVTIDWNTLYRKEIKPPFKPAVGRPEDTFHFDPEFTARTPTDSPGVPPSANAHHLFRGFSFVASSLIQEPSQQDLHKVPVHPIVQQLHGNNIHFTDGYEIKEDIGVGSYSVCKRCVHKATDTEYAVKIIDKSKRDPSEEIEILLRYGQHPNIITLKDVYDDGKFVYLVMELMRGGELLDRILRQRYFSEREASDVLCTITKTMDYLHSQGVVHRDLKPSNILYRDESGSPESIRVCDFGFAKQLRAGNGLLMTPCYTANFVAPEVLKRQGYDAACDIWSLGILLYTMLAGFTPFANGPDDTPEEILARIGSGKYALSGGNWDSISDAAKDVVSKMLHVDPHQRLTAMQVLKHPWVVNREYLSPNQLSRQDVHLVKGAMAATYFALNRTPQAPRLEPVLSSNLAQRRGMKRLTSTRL

| SMILES | inhibition [1] [%] | inhibition [2] [%] | inhibition [3] [%] | inhibition [4] [%] | inhibition [5] [%] | inhibition [6] [%] | inhibition [7] [%] | inhibition [8] [%] | inhibition [9] [%] | inhibition [10] [%] | inhibition [11] [%] | inhibition [12] [%] | inhibition [13] [%] | inhibition [14] [%] | inhibition [15] [%] | inhibition [16] [%] | inhibition [17] [%] | inhibition [18] [%] | inhibition [19] [%] | inhibition [20] [%] |
| --- | --- | --- | --- | --- | --- | --- | --- | --- | --- | --- | --- | --- | --- | --- | --- | --- | --- | --- | --- | --- |
| CN(C)CCCn1c(-c2nonc2N)nc2cnccc21 | 5.95 | 4.93 | 7.35 | 3.68 | 4.99 | 2.51 | 5.66 | 1.48 | 3.97 | 5.96 | 32.8 | 11.6 | 45.3 | 2.28 | 11.8 | 1.45 | 6.61 | 4.55 | 16.4 | 1.79 |
| COc1cc2ncn(-c3cc(OCc4ccccc4S(C)(=O)=O)c(C#N)s3)c2cc1OC | 4.79 | 4.75 | 5.43 | 4.3 | 5.27 | 3.46 | 5.2 | 1.34 | 2.89 | 3.62 | 6.5 | 5.73 | 6.61 | 5.57 | 14 | 5.02 | 13.7 | 3.37 | 10.2 | 3.14 |
| NS(=O)(=O)c1cccc(Nc2cc(-c3ccc(F)cc3)n[nH]2)c1 | 3.29 | 2.9 | 3.78 | 2.36 | 5.63 | 4.45 | 6.86 | 6.02 | 9.4 | 1.22 | 3.34 | 3.4 | 8.75 | 3.22 | 7.2 | 2.09 | 5.61 | 2.21 | 4.15 | 1.89 |
